Values without a mark were called inactive.
system: Mel-DCC-11; assay: cell viability relative to DMSO control (fraction of DMSO control); higher = less cytotoxic, active = 0.5 or less; settings: 1 µM; 120 h
In short: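 Three cell types were screened against 315 approved anti-cancer drugs from TargetMol, acoustically pre-spotted in 384-well plates at 1 µM in duplicate over 120 h: NHEM-hTERT immortalized melanocytes (2500/well), patient-derived Mel-DCC-11 and its resistant subline Mel-DCC-11-R (both 1500/well), all in 40 µl per well. The subline was tested alone and with 8 µM of its selecting drug. Viability, measured by luminescence, was normalised to vehicle controls and averaged across duplicates, with ATPlite 1step as the readout.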

Structure (SMILES) | cell viability
CNNCc1ccc(C(=O)NC(C)C)cc1.Cl [Procarbazine hydrochloride] | 1.18
CC1(C)CCC(CN2CCN(c3ccc(C(=O)NS(=O)(=O)c4ccc(NCC5CCOCC5)c([N+](=O)[O-])c4)c(Oc4cnc5[nH]ccc5c4)c3)CC2)=C(c2ccc(Cl)cc2)C1 | 1.42
CC1=C(/C=C/C(C)=C/C=C/C(C)=C/C=C/C=C(C)/C=C/C=C(C)/C=C/C2=C(C)CCCC2(C)C)C(C)(C)CCC1 [Beta-Carotene] | 0.738
CC(C)(O)CNc1nc(Nc2ccnc(C(F)(F)F)c2)nc(-c2cccc(C(F)(F)F)n2)n1 [Enasidenib] | 0.875
COc1ccc2[nH]cc(CCNC(C)=O)c2c1 [Melatonine] | 0.874
Nc1nc(F)nc2c1ncn2[C@@H]1O[C@H](CO)[C@@H](O)[C@@H]1O [Fludarabine] | 1.15
CCN1CCN(Cc2ccc(Nc3ncc(F)c(-c4cc(F)c5nc(C)n(C(C)C)c5c4)n3)nc2)CC1.CS(=O)(=O)O [abemaciclib mesylate] | 0.731
CC(C)Cn1cnc2c(N)nc3ccccc3c21 [Imiquimod] | 0.985
C=C[C@H]1[C@@H](O[C@@H]2O[C@H](CO)[C@@H](O)[C@H](O)[C@H]2O)OC=C2C(=O)OCC[C@]21O [Swertiamarin] | 1.35
COc1cccc2c1C(=O)c1c(O)c3c(c(O)c1C2=O)C[C@@](O)(C(=O)CO)C[C@@H]3O[C@H]1C[C@H](N)[C@H](O[C@H]2CCCCO2)[C@H](C)O1 [Pirarubicin] | 0.0404 (active)
CC(C)[C@H](NC(=O)[C@H](CC(=O)O)NC(=O)[C@H](CCCCN)NC(=O)[C@@H](N)CCCNC(=N)N)C(=O)N[C@@H](Cc1ccc(O)cc1)C(=O)O [Thymopentin] | 1.13
Cc1ccc(NC(=O)C2(c3ccc4c(c3)OC(F)(F)O4)CC2)nc1-c1cccc(C(=O)O)c1 [Lumacaftor] | 1.12
CS(=O)(=O)OCCCCOS(C)(=O)=O [Busulfan] | 1.13
O=C([O-])CCCc1ccccc1.[Na+] [Sodium Phenylbutyrate] | 1.12
COc1ccc2cc3[n+](cc2c1OC)CCc1cc2c(cc1-3)OCO2 [Berberine] | 1.36
COc1cc2ncnc(Nc3ccc(F)c(Cl)c3)c2cc1OCCCN1CCOCC1 [Gefitinib] | 1.08
C/C=C1/NC(=O)[C@H]2CSSCC/C=C/[C@H](CC(=O)N[C@H](C(C)C)C(=O)N2)OC(=O)[C@H](C(C)C)NC1=O [Romidepsin] | 0.0954 (active)
Cc1c(C(=O)Nc2ccc(N3C[C@@H](C)O[C@@H](C)C3)nc2)cccc1-c1ccc(OC(F)(F)F)cc1 [Sonidegib] | 1.17
C[C@@H]1C[C@H]2[C@@H]3CCC4=CC(=O)C=C[C@]4(C)[C@@]3(F)[C@@H](O)C[C@]2(C)[C@@]1(O)C(=O)COP(=O)([O-])[O-].[Na+].[Na+] [Dexamethasone Sodium Phosphate] | 1.45
Cc1ccc(NC(=O)c2ccc(CN3CCN(C)CC3)cc2)cc1Nc1nccc(-c2cccnc2)n1 [Imatinib] | 1.15
CC(C)(S)[C@@H](N)C(=O)O [Artamine] | 1.22
CCS(=O)(=O)N1CC(CC#N)(n2cc(-c3ncnc4[nH]ccc34)cn2)C1 [Baricitinib] | 1.14
CCc1cc2c(cc1N1CCC(N3CCOCC3)CC1)C(C)(C)c1[nH]c3cc(C#N)ccc3c1C2=O [Alectinib] | 1.2
CS(=O)(=O)O.Cc1ccc(NC(=O)c2ccc(CN3CCN(C)CC3)cc2)cc1Nc1nccc(-c2cccnc2)n1 [Imatinib Mesylate] | 1.15
COC(=O)N[C@H](C(=O)N1CC2(CC2)C[C@H]1c1ncc(-c2ccc3c(c2)C(F)(F)c2cc(-c4ccc5nc([C@@H]6[C@H]7CC[C@H](C7)N6C(=O)[C@@H](NC(=O)OC)C(C)C)[nH]c5c4)ccc2-3)[nH]1)C(C)C [Ledipasvir] | 1.1
CC(C)C[C@H](NC(=O)[C@@H](O)[C@H](N)Cc1ccccc1)C(=O)O [Ubenimex] | 0.792
